High-throughput results from PubChem.
An excerpt weighted towards active compounds, which were near 14% of everything screened.
HSD17B inhib: blocks hydroxysteroid 17-beta dehydrogenase activity; 75,000 tested, 7.6% active; AID 893; Potency, µM (doses to about 57.1 µM), inactives show at the top dose activity change, negative = inhibition, most hits filed as inhibitors; recombinant HSD17B10, NADH fluorescence kinetic;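 note: the protocol describes HADH2 (HSD17B10) and not the HSD17B4 of the title; potency is the fitted concentration of half-maximal effect; % is set by controls: 0 for no effect and ±100 for the full control effect; nearly all actives have a fitted effect of over 70% in size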
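His-tagged E. coli-expressed HADH2 at 20 nM in 100 mM Tris-HCl pH 9.0 with 0.01 % Tween-20, preincubated 15 min with compound at room temperature. Reaction with 1 mM NAD+ and 90 uM beta-hydroxybutyryl coenzyme A; NADH fluorescence (360/450 nm) read kinetically over 4 min, last minus first point.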
AID923: qHTS Assay for Allosteric/Competitive Inhibitors of Caspase-1: Spectroscopic Profiling in AFC Spectral Region. 75,000 tested, 1.1% active. AID 923, 2007. compound fluorescence, AFC spectral region (405/520 nm). Potency, µM (highest dose often 57.5 µM), without a hit: top-dose fluorescence increase, usual class: activators; note: potency is the fitted concentration of half-maximal effect; 0% is about no effect
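Compound autofluorescence profiled at 405 nm ex/520 nm em during kinetic caspase 1 run (50 nM enzyme, 5 uM Ac-WEHD-AFC, HEPES pH 7.5, 10 mM DTT). Titration up to 57 uM; baseline from regression intercept, normalized to AFC standard curve.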
CRE Fsk mod: CRE-bla signaling modulation under forskolin stimulation | 71,000 tested, 2.5% active | CHO CRE-bla reporter (cAMP response element driving beta-lactamase), forskolin EC10, beta-lactamase ratio | Potency, µM (top dose mostly 38.2 µM), for inactives: at the highest dose activity change, negative = inhibition, usual class: activators; active = well fitted activation curve with a large enough effect in the signal ratio, with a control signal flat, not every such curve was filed as active; inconclusive = small, poorly fitted or top-dose-only effect, or effect the other way, or a change in a side signal; the % refers to the signal ratio; note: potency is the fitted concentration of half-maximal effect; % of control where 0% means no effect
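Modulation of forskolin-driven signalling is measured in CHO cells carrying a CRE-controlled beta-lactamase reporter. Cells are stimulated with EC10 NKH 477 in the presence of titrated compound for 3 h at 37 °C, then loaded with CCF4 for 2 h at room temperature.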
4MU fluor: compounds fluorescent in 4-MU spectral region; compound autofluorescence, 340/450 nm, 4-MU equivalents; hits give high values; max dye-equivalent concentration, M; 59,000 tested, 11% active; AID 589; in the data active = max dye-equivalent concentration above about 10 nM; inconclusive = mostly about 1.1 nM to 9.6 nM
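Compounds in 100 mM Tris, pH 8.0, sat 15 min at room temperature before fluorescence was read at 340 nm excitation/450 nm emission; a per-plate six-point 4-MU standard curve converted signals to dye-equivalent concentration at each compound concentration.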
HADH2 inh: inhibitors of human HADH2 dehydrogenase; Q99714; recombinant HADH2, NADH fluorescence, beta-hydroxybutyryl-CoA; Potency, µM (highest dose often 57.1 µM), without a hit: top-dose activity change, negative = inhibition, most hits filed as inhibitors; 73,000 tested, 3.4% active; note: potency is the fitted concentration of half-maximal effect; % is set by controls: 0 for no effect and ±100 for the full control effect; nearly all actives have a fitted effect of over 60% in size
Target sequence (Q99714 whole entry, looked up, one chain of several): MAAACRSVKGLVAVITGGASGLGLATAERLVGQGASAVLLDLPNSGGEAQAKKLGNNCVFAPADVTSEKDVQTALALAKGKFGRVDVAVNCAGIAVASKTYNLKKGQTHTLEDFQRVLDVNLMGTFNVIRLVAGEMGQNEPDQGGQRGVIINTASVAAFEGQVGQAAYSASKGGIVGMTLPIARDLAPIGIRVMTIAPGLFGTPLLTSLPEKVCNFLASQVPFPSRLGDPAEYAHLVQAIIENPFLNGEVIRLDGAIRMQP
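Buffer 100 mM Tris-HCl pH 9.0/0.01% Tween-20; HADH2 20 nM; NAD+ 1 mM; beta-hydroxybutyryl-CoA 90 uM (all final). 15 min cpd preincubation, RT.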
A350 fluor: A350 region autofluorescence; Compound autofluorescence, 340/450 nm, Alexa 350 dye-equivalents; hits give high values; AID 590; 59,000 tested, 11% active; max dye-equivalent concentration, M; in the data active = max dye-equivalent concentration above about 10 nM; inconclusive = mostly about 1.1 nM to 9.6 nM
The depositor's hits bear a star; i = inactive; ? = inconclusive; · = no result given; [ ] = dose if it differs, or a comment. Unless noted, calls come from the whole dose curve; as a rule, active = well fitted curve in the direction sought with a large enough effect; inconclusive = small, poorly fitted or top-dose-only effect, or another doubt; inactive = no such curve, though single readings can be large; an effect the other way counts as inactive or inconclusive.

SMILES	HSD17B inhib	AID923	CRE Fsk mod	4MU fluor	HADH2 inh	A350 fluor
Cc1ccc2nc(NC3=NCN(Cc4ccccc4)CN3)nc(C)c2c1	0.5%	-0.2%	11.2%	i	12.7%	i
Cc1nn(CC(O)Cn2c3c(c4ccccc42)CCN(C)C3=O)c(C)c1Br (configuration not stated)	31.6µM*	0.3%	?	3.74e-08M*	?	3.19e-08M*
COc1ccc(N2CCN(c3oc(-c4ccccc4OC)nc3C#N)CC2)cc1	?	1.0%	?	?	i	i
COc1ccc2c(=O)c3c(=O)n(Cc4ccco4)c(C(C)C)nc3oc2c1	-4.0%	-0.4%	-11.0%	i	11.6%	i
CN1c2ccccc2N(C)C1c1c(O)ccc2ccccc12	·	·	·	1.05e-08M*	·	1.35e-08M*
CCN1CCCC1CNC(=O)c1nn(-c2ccc(C)cc2)c(=O)c2c1c1ccccc1n2C (configuration not stated)	?	2.8%	3.1%	?	-1.2%	?
O=c1c2c3c(sc2n2cnnc2n1-c1ccccc1)N(Cc1ccccc1)CCC3	?	10.8%	-18.4%	1.06e-07M*	-2.9%	1.09e-07M*
O=C(O)c1ccc(SSc2ccc(C(=O)O)cn2)nc1	?	-0.5%[11.5 µM]	?	i	0.0501µM*	i
O=C(c1cccc(Cl)c1)N1CCN(C(=O)c2ccco2)CC1	6.7%	2.3%	-4.7%	·	4.8%	·
Nc1nc(-c2ccccc2)cc(N2CCCCC2)n1	-26.8%	0.9%	?	2.37e-08M*	?	4.39e-08M*
O=C(NCCN1CCOCC1)c1cccc(S(=O)(=O)N2CCCCCC2)c1	8.1%	3.1%	-1.5%	i	7.6%	?
O=C(c1cccc(F)c1)N1CCC[C@@]2(CCN(Cc3ccccc3)C2)C1	-4.7%	1.3%	-4.6%	i	-3.9%	i
CC[N+](CC)(CC)CCOc1ccc(/C=C\c2ccccc2)cc1	31.6µM*	-1.7%	-16.2%	·	2.2%	·
COc1ccc(NC(C)=O)cc1NC(=O)CSc1nnc(-c2ccccn2)n1C	4.1%	2.9%	3.6%	i	22.6%	i
COc1ccc(NC(C)=O)cc1NC(=O)CSc1nnc(-c2cccnc2)n1C	-27.6%	6.1%	14.2%	1.17e-08M*	-9.5%	?
N#Cc1nc(COc2ccccc2Cl)oc1N1CCCCCC1	-0.2%	-0.5%	14.5%	·	8.7%	·
COc1cc2c(cc1NC(=O)CSCC(=O)O)oc1ccccc12	-14.3%	-1.6%	-14.4%	i	-1.8%	i
COc1ccc(OC)c(S(=O)(=O)Nc2ccc(O)c3ccccc23)c1	15.8µM*	1.0%	?	i	2µM*	i
CC(C)n1c(SCc2ccc(Cl)cc2)nc2c1c(=O)[nH]c(=O)n2C	-6.3%	0.4%	12.6µM*	i	-23.7%	i
CCOC(=O)c1c(CN2CCN(CCO)CC2)n(C)c2cc(Br)c(OC)cc12	·	·	·	i	·	i
CCn1c(SCC(=O)Nc2cc(NC(C)=O)ccc2OC)nnc1-c1ccncc1	6.9%	0.4%	-8.2%	i	2.9%	i
Cc1nnc(NCc2ccco2)c2ccccc12	5.1%	-0.9%	-5.3%	i	4.6%	i
CC(C)C[C@H](N)CSSC[C@@H](N)CC(C)C	-3.7%	-0.4%	-16.1%	i	8.3%	i
Cc1ccc([C@@]2(C)CC/C(=N/N=C3\CC[C@](C)(c4ccc(C)c(C)c4)c4cc(C)c(C)cc43)c3cc(C)c(C)cc32)cc1C	-2.3%[11.4 µM]	-1.7%[11.5 µM]	4.6%[7.6 µM]	5.9e-08M*	6.9%[11.4 µM]	7.27e-08M*
CC(C)=CCC/C(C)=C/C=O	2.5%	-1.6%	-0.1%	·	-2.2%	·
COc1cccc(-c2cc(C(F)(F)F)nc(N3CCCCC3)n2)c1	31.6µM*	4.6%	?	7.49e-08M*	?	6.28e-08M*
COC(=O)N1CCC2(CCN(C(=O)NC(C)C)CC2)CC1	1.4%	-2.0%	-9.1%	i	6.1%	i
